# This excerpt belongs to a sample that is enriched for hits.
# Marburg entry inh: Marburg virus entry inhibition; Marburg virus pseudotyped entry inhibition, cell reporter; Potency, µM (highest dose often 37.8 µM), without a hit: top-dose activity change, negative = inhibition, hits mostly inhibitors; 300,000 compounds, 1.8% hits; calls by dose curve; tested in HEK293 cells; note: potency is the fitted concentration of half-maximal effect; % is set by controls: 0 for no effect and ±100 for the full control effect
# Shiga inhibitor: Shiga toxin inhibition | Vero cells, Shiga toxin protein synthesis inhibition reporter | inhibition, % at 38.7 µM | 290,000 compounds, 9.2% hits; in the data active = inhibition mostly above about 28%, no sharp cut-off; inactive = mostly below about 43%; note: 0% is about no effect
# LASV entry inh: inhibitors of Lassa virus binding or cell entry; 300,000 compounds, 1.2% hits; Lassa virus pseudotype entry inhibition, cell reporter; Potency, µM (series often up to 37.9 µM), for inactives: at the highest dose activity change, negative = inhibition, hits mostly inhibitors; calls by dose curve; tested in HEK293 cells; note: potency is the fitted concentration of half-maximal effect; % is set by controls: 0 for no effect and ±100 for the full control effect; nearly all actives have a fitted effect of over 50% in size
# AMA1-RON2 inh: inhibitors of Plasmodium falciparum AMA1-RON2 interaction | 360,000 compounds, 0.2% hits | Potency, µM (doses to about 58.2 µM), for inactives: top-dose activity change, negative = inhibition, hits mostly inhibitors | AlphaScreen AMA1-biotinylated RON2 peptide binding; active = well fitted inhibition curve with a large enough effect; inconclusive = small, poorly fitted or top-dose-only effect; inactive = no such curve, though single readings can be large or run the other way;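 note: potency is the fitted concentration of half-maximal effect; 0% = vehicle wells and -100% = peptide control; nearly all actives have a fitted effect of over 45% in size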
#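 AMA1 (3D7) with his tag at 25 nM final met compounds first, then biotinylated RON2 peptide at 25 nM; detection used donor plus acceptor beads, 10 µg/mL apiece, read by AlphaScreen after 30 min at room temperature.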
# CHX counter: counter-screen hit for Shiga toxin inhibitors, cycloheximide; AID 2314; cell reporter, cycloheximide protein synthesis inhibition counterscreen; max response, %; 300,000 compounds, 12% hits; in the data active = max response mostly above about 13%, no sharp cut-off; inactive = mostly below about 14%; note: read at 38.3 µM for the half of the compounds with a filed dose; 0% is about no effect
# An asterisk follows results filed as active; i = inactive; ? = inconclusive; . = no result given; + = active, no number; [ ] = another dose, or the depositor's remark.
SMILES,Marburg entry inh,Shiga inhibitor,LASV entry inh,AMA1-RON2 inh,CHX counter
CC1=CC(=C2C(=O)c3ccccc3C2=O)C=C(C)N1C,?,40,?,-11%,26*
CN(C)Cc1ccccc1Sc1ccccc1Br,0%,-2,15%,-5%,-4
COc1nc(Nc2ccc([N+](=O)[O-])cc2)nc(NC2CCCCC2)n1,?,78*,?,3%,43*
CC(=O)C(C)Oc1ccc2c3c(c(=O)oc2c1)CCCCC3 (stereo not given),12%,83*,20%,-2%,50*
Cc1[nH]c2ccccc2c1C(=O)CSc1ccc(F)cc1,23%,52,4%,0%,23*
O=C(OCc1nnc(-c2ccccc2)o1)c1ccccc1,2%[46.1 µM],90*,.,12%,29*
O=C1c2ccccc2CN1CCSC(=S)N1CCSCC1,.,157*,.,.,48*
O=C(CSc1ccc(F)cc1)Nc1ccc(N2CCOCC2)cc1,.,30,.,15%,27*
COc1ccc(-n2nc(C)c3sc(C)nc3c2=O)cc1,-27%[46.1 µM],46,28%,12%,9.6*
C/C=C/c1ccc(OCC(=O)O)c(OC)c1,13%,-8,1%,5%,-3
Cc1cc(Oc2ccc(C#N)cc2)nc(NCc2ccccc2)n1,?,-19,-27%,-4%,1
COc1cc(NC(=O)Nc2cc(C)on2)cc(OC)c1OC,-6%[46.1 µM],4,-27%[46.1 µM],-9%,-1
Nc1ccc(C(=O)OCc2csc(-c3ccccc3)n2)cc1[N+](=O)[O-],0%,-7,-24%,-1%,7
COc1ccc(N/N=C(\C#N)C(=N)N2CCOCC2)cc1,.,36,.,2%,29*
COc1ccc(C(=O)N/N=C/c2ccc(N(C)c3ccccc3)cc2)cc1,.,.,.,39%,.
CCc1ccc(N2C(=O)NC(=O)/C(=C/c3cccn3CCOc3ccc(C(C)CC)cc3)C2=O)cc1 (stereo not given),1%,121*,.,-12%,77*
CCOc1ccc(/C=C/c2nc(C#N)c(N3CCCCC3)o2)cc1,12%[46.1 µM],.,1%[46.1 µM],.,.
O=c1[nH]c(CSc2ccccn2)nc2ccccc12,?,119*,-5%[46.1 µM],-14%,43*
O=C(Nc1ccncc1)C1CCN(S(=O)(=O)c2ccc(Cl)c(C(F)(F)F)c2)CC1,.,.,.,-4%,.
CSc1nc(SCC(=O)NCc2ccco2)c2c3c(sc2n1)COC(C)(C)C3,?,28,?,-2%,7
CC1CCN(C(c2ccc(F)cc2)c2sc3nc(-c4ccco4)nn3c2O)CC1 (stereo not given),.,.,-22%[46.1 µM],.,.
Cc1ccc(C)c(S(=O)(=O)N2CCN(C(=O)CCC(=O)NCc3ccc(Cl)cc3Cl)CC2)c1,.,.,.,5%,.
CCN1CCN(C(=O)/C=C/c2ccc(C(C)C)cc2)CC1,?,.,-1%[46.1 µM],10%,.
CCOc1ccc(OCCN2C(=O)NC(Cc3c[nH]c4ccccc34)C2=O)cc1 (stereo not given),18%,3,?,-18%,3
Cc1c(C(=O)OC/C(O)=C(\C#N)c2nc3ccccc3[nH]2)oc2ccc(Br)cc12,-5%[46.1 µM],-7,11%,144%,-3
SMILES,Marburg entry inh,Shiga inhibitor,LASV entry inh,AMA1-RON2 inh,CHX counter
C=CCN1CC2(c3ccccc3)CN(CC=C)CC(c3ccccc3)(C1)C2=O,?,11,7%[46.1 µM],-25%,1
C[C@H](CO)N1C[C@H](C)[C@@H](CN(C)S(=O)(=O)c2ccccc2)Oc2ccc(NC(=O)NC3CCCCC3)cc2C1=O,.,.,.,-4%,.
Cn1c2ccccc2c2nnc(SCC(=O)Nc3cccc(O)c3)nc21,.,23,.,13%,11*
Cc1cc(C(=O)O)ccc1N/C=C1\CCCC(C)C1=O (stereo not given),7.9µM*,-3,13µM*,-7%,13
O=C(N/N=C/c1cccs1)c1c[nH]c2ccccc12,?,81*,28%,4%,62*
CCOc1ccc(C(=O)NCCn2cc(SCC(=O)Nc3cc(C)on3)c3ccccc32)cc1,?,18,-29%,-4%,15*
C#CCNC(=O)C[C@@H]1C[C@@]2(C(=O)OCC)CCCC=C2N(Cc2ccc(Cl)cc2Cl)C1=O,.,.,.,-4%,.
Nc1c(-c2ccsc2)cnc2ncnn12,18%[46.1 µM],2,19%,-2%,11
CCc1ccc(-c2ccc(C(=O)O)c(C)n2)cc1,?,47*,?,-22%,40*
CCN(CC)c1ccc(C(=C2C=CC(=[N+](CC)Cc3cccc(S(=O)(=O)[O-])c3)C=C2)c2ccc(N(CC)Cc3cccc(S(=O)(=O)O)c3)cc2)cc1,.,-12,.,.,-4
Cc1ccccc1C(=O)Nc1nc2n(n1)C(c1ccccc1)CC(=O)N2 (stereo not given),14%,-7,-9%,18%,-4
CCCCCCC1(C)NC(=O)N(C(C)C(=O)Nc2ccc(N3CCOCC3)cc2)C1=O (stereo not given),.,.,.,0%,.
Cc1ccc(C)c(NC(=O)C2CC3CCC2C3)c1 (stereo not given),.,23,.,3%,14*
CCc1ccc(N2C(=O)NC(=O)/C(=C/c3cccn3CCOc3ccc(C)cc3)C2=O)cc1,15%[46.1 µM],-3,2%[46.1 µM],-2%,13*
O=S(=O)(NCC(O)c1ccccc1)c1cc(Cl)sc1Cl (stereo not given),-5%[46.1 µM],25*,-3%[46.1 µM],-3%,10
CCc1ccc(C(=O)CC2(O)C(=O)N(CN3CCOCC3)c3ccccc32)cc1 (stereo not given),?,30,4%,4%,19*
COc1cc2oc3ccccc3c2cc1N(CC(=O)N(C)C)S(=O)(=O)c1ccccc1,?,-19,?,-6%,-3
O=C(CCN1C(=O)c2ccccc2C1=O)N1CCCCCC1,9%[46.1 µM],32,1%,7%,13*
CC1(c2nnnn2Cc2ccccc2)CCC(=O)N1Cc1ccc(F)cc1 (stereo not given),.,.,.,3%,.
Cc1nc(C(=O)Nc2ccccc2)sc1C1(C)CC(c2cccnc2)=NO1 (stereo not given),.,42*,.,1%,25*
COc1ccc(CNC(=O)CCn2nc(C)c3c(C)n(-c4ccccc4)nc3c2=O)c(OC)c1,4%[46.1 µM],-6,24%[46.1 µM],7%,-2
COc1ccc([C@@H]2C(C#N)=C(C)NC3=C2C(=O)c2ccccc23)cc1,-23%,.,.,.,.
O=C(Nc1ccc(N=Nc2ccccc2)cc1)c1ccc(Cl)cc1Cl,-7%,-11,-21%,3%,0
COc1cc2oc(=O)cc(-c3ccc(-c4sccc4C=O)cc3)c2c(OC)c1OC,.,i,.,.,10
COc1cc(/C=C/c2ccc(O)cc2)cc(OC)c1,.,84*,.,-1%,56*
SMILES,Marburg entry inh,Shiga inhibitor,LASV entry inh,AMA1-RON2 inh,CHX counter
O=C(Nc1ccc(OCC(=O)N2CCOCC2)cc1)c1ccccc1F,-30%[46.1 µM],53,?,1%,21*
CC1(C)CCC(=O)N2CC[C@H]3C[C@H](OC(=O)Nc4ccccc4)C[C@@H]1[C@H]32,.,39*,.,19%,36*
COc1ccc(OC)c(NC(=O)Cn2cnc3sc(C)c(S(=O)(=O)N4CCN(c5ccccc5OC)CC4)c3c2=O)c1,13%[46.1 µM],.,7%[46.1 µM],.,.
O=C(Nc1cccc(Cl)c1)Nc1ccc2nccnc2c1,.,55*,.,-10%,31*
Cc1cccc(-c2noc(-c3ccc4c(c3)OCO4)n2)c1,?,-5,?,5%,-2
C/C(=N\NC(=S)Nc1ccccc1)c1c(O)n(C)c(=O)n(C)c1=O,3%,+,?,7%,42*
C[n+]1ccc(-c2ccccc2)c2ccccc21,.,.,.,1%,.
Cc1ccnc(Nc2nc(-c3ccc(Cl)cc3)cs2)c1,?,42*,4%[46.1 µM],-9%,38*
Cc1ccc2cn[nH]c2c1NC(N)=S,-10%[46.1 µM],48*,-3%,34%,31

# Screens deposited in PubChem by National Center for Advancing Translational Sciences (NCATS).
